# Data reported in PubChem BioAssay (NCI).
# This is part of a sample that, as a whole, favours compounds with a hit. Of some 83,000 tested, about 20% had one in any assay.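 The endpoint reported here, percent growth, reads 100 for growth as untreated, 0 for no net growth and -100 for all cells dead.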 Unmarked numbers belong to inactive results. Active and inactive are the calls of the source. The calls were made as follows: active = growth percent below 10; inactive = the rest.
# System: HL-60(TB) leukemia
# Assay: NCI-60 one-dose screen, 48 h (100 = growth as untreated, 0 = no growth, -100 = all killed)
# Conditions: 10 µM unless noted
row,Structure (SMILES),growth
1,CC[C@H](Nc1ncnc(N)c1C(N)=O)c1nc2cccc(NCc3ccc(C(=O)NO)cc3)c2c(=O)n1-c1ccccc1,126%
2,N=c1c2c(=N)n3c(nc2nc2n1-c1ccccc1Sc1ccccc1-2)sc1cc(Cl)ccc13,50.3%
3,COc1cc(/C=C2\C(=O)ON=C2C)cc(OC)c1OC,98.1%
4,NNC(=O)CCCCl,102%
5,NC(CS/C(Cl)=C/Cl)C(=O)O (centres undefined),86.9%
6,O=[N+]([O-])c1ccc(N=Nc2c(NNc3ccc([N+](=O)[O-])cn3)cc(S(=O)(=O)O)c3ccccc23)nc1,94.9%
7,CCN(CC)CCCC(C)Nc1c(-c2ccccc2)cnc2cc(Cl)ccc12 (centres undefined),56.3%
8,O=C1NC(=O)c2c1c1c3ccccc3[nH]c1c1oc3ccc(F)cc3c21,99.5%
9,COc1ccc2c(c1)oc1c(C)c3c(c(C)c12)C(=O)N(CCN1CCOCC1)C3=O,87.6%
10,COc1cc(OC)cc(-c2ccc(-c3ccc(C(=N)N)cn3)s2)c1,-25.4% (active)
11,CC(=O)OC[C@]12CC[C@@H](C(=O)CBr)[C@@H]1[C@H]1CC[C@@H]3[C@@]4(C)CC[C@H](OC(C)=O)C(C)(C)[C@@H]4CC[C@@]3(C)[C@]1(C)CC2,63.8%
12,Nc1cccc2c1C(=O)c1cccc(NC(=O)c3ccccc3)c1C2=O,1.36% (active)
13,CN(C)c1ccc2nc3ccc(=[N+](C)C)cc-3oc2c1,-21% (active)
14,COc1ccc2c(c1)C(=O)/C(=C/c1ccc(OCC(=O)c3ccc(Cl)cc3)cc1)O2,70.2%
